According to PubChem BioAssay (EPA / NIEHS):
Calls of active or inactive are those of the source. How the source made its calls: active means hit-call score of the fitted dose curve at least 0.9, where 1 is the maximum; inactive means score below 0.9.

Read-out: Macrophage colony-stimulating factor (MCSF), CSF1 (gene 1435)
Experiment: BSK_CASM3C_MCSF: BioMAP Diversity Plus: CASM3C Assay for Macrophage colony-stimulating factor (MCSF) Biomarker Activity (AID 2283044);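 further: M-CSF protein amount quantified by ELISA after 24 h exposure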
Conditions: primary human coronary artery smooth muscle cells; actives raise or lower the signal

outcome, inactive:
O=C(N[C@@H](c1ccccc1)[C@@H]1CCCCN1)c1cccc(C(F)(F)F)c1Cl
COc1ccc(OC(F)(F)F)cc1CN[C@H]1CCCN[C@H]1c1ccccc1
CCCCCCCCCCCCCCCCO
CC1=C(C)S(=O)(=O)CCS1(=O)=O
O=C(O)c1cccnc1
CC(=O)OCC(COC(C)=O)OC(C)=O
CC(=O)O
O=C1CCCCC1
C/C=C/C=C/C(=O)O
CCCCC(CC)COP(=O)(OCC(CC)CCCC)OCC(CC)CCCC (stereo not drawn)
CC(=O)S[C@H](C(=O)N[C@H]1Cc2ccccc2[C@H]2CCC[C@@H](C(=O)O)N2C1=O)C(C)C
CN(C)C(=O)NC1(c2ccccc2)CCN(CCC[C@]2(c3ccc(Cl)c(Cl)c3)CCCN(C(=O)c3ccccc3)C2)CC1
CCCCCCCCCC[N+](C)(C)[O-]
CC(C)c1cccc(C(C)C)c1NC(=O)NS(=O)(=O)c1cc(C(C)(C)O)co1
OCC(O)CO
Nc1nc(Cl)nc2c1ncn2[C@H]1C[C@H](O)[C@@H](CO)O1
CCCCCCCC(=O)OC
N[C@@H](Cc1c[nH]c2ccccc12)C(=O)O
CCCC(=O)O
Cc1cn([C@H]2C=C[C@@H](CO)O2)c(=O)[nH]c1=O
O=NO
Cc1cc(SC2=C(O)C[C@@](CCc3ccc(N)cc3)(C(C)C)OC2=O)c(C(C)(C)C)cc1CO
CC(C)COC(=O)CCCCC(=O)OCC(C)C
O=C(O)CN(CC(=O)O)CC(=O)O
CS(=O)(=O)c1ccc([C@@H](C[C@H]2CCC(=O)C2)C(=O)Nc2cnccn2)cc1Cl
CCCCCCC(C=O)=Cc1ccccc1

AC50, active:
Oc1ccc(O)cc1 15.1 µM
Oc1ccccc1O 3.97 µM
CCN(CC)CCOc1ccc(C(=C(Cl)c2ccccc2)c2ccccc2)cc1 26.2 µM

Read-out: Low-density lipoprotein receptor (LDLR), LDLR (gene 3949)
Experiment: BSK_CASM3C_LDLR: BioMAP Diversity Plus: CASM3C Assay for Low-density lipoprotein receptor (LDLR) Biomarker Activity (AID 2283045);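 further: LDLR protein level on the cell surface quantified by ELISA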
Conditions: primary human coronary artery smooth muscle cells; actives raise or lower the signal

AC50, active:
O=C(N[C@@H](c1ccccc1)[C@@H]1CCCCN1)c1cccc(C(F)(F)F)c1Cl 15.4 µM
COc1ccc(OC(F)(F)F)cc1CN[C@H]1CCCN[C@H]1c1ccccc1 6.31 µM
CN(C)C(=O)NC1(c2ccccc2)CCN(CCC[C@]2(c3ccc(Cl)c(Cl)c3)CCCN(C(=O)c3ccccc3)C2)CC1 5 µM
CCN(CC)CCOc1ccc(C(=C(Cl)c2ccccc2)c2ccccc2)cc1 30.6 µM

outcome, inactive:
CCCCCCCCCCCCCCCCO
CC1=C(C)S(=O)(=O)CCS1(=O)=O
O=C(O)c1cccnc1
CC(=O)OCC(COC(C)=O)OC(C)=O
CC(=O)O
Oc1ccc(O)cc1
O=C1CCCCC1
C/C=C/C=C/C(=O)O
CCCCC(CC)COP(=O)(OCC(CC)CCCC)OCC(CC)CCCC (stereo not drawn)
CC(=O)S[C@H](C(=O)N[C@H]1Cc2ccccc2[C@H]2CCC[C@@H](C(=O)O)N2C1=O)C(C)C
CCCCCCCCCC[N+](C)(C)[O-]
CC(C)c1cccc(C(C)C)c1NC(=O)NS(=O)(=O)c1cc(C(C)(C)O)co1
OCC(O)CO
Nc1nc(Cl)nc2c1ncn2[C@H]1C[C@H](O)[C@@H](CO)O1
CCCCCCCC(=O)OC
N[C@@H](Cc1c[nH]c2ccccc12)C(=O)O
CCCC(=O)O
Cc1cn([C@H]2C=C[C@@H](CO)O2)c(=O)[nH]c1=O
O=NO
Oc1ccccc1O
Cc1cc(SC2=C(O)C[C@@](CCc3ccc(N)cc3)(C(C)C)OC2=O)c(C(C)(C)C)cc1CO
CC(C)COC(=O)CCCCC(=O)OCC(C)C
O=C(O)CN(CC(=O)O)CC(=O)O
CS(=O)(=O)c1ccc([C@@H](C[C@H]2CCC(=O)C2)C(=O)Nc2cnccn2)cc1Cl
CCCCCCC(C=O)=Cc1ccccc1
